Source: the supplement of paper PMC6555819

Experiments:
Assay in all cases: PBM binding z-score (relative to random genomic background probes); higher = stronger binding; sequences stand for … in GC…GCGATTGACAGCGTAGAATGAAGG
[1] = test system: FXR:RXRa (NR concentration 270 nM, RXRa partner concentration 90 nM)
Procedure, shortened: (§1)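 Custom Agilent 4×180K protein-binding microarrays carried double-stranded probes, each with a 34-nt variable region. These regions held direct-repeat seeds, single-nucleotide variants, half-site ablations and random human genomic background sequences. Ligand-free nuclear receptor dimers were incubated on the arrays for 1 h, antibodies against each partner (one per run) detected binding, and scanned fluorescence was regression-normalized. Binding z-scores take the random background probes as reference.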

[2] = test system: LXRa:RXRa (NR concentration 270 nM, RXRa partner concentration 90 nM)
Procedure, shortened: as §1

[3] = test system: LXRa homodimer (NR concentration 270 nM)
Procedure, shortened: as §1

[4] = test system: LXRb:RXRa (NR concentration 270 nM, RXRa partner concentration 90 nM)
Procedure, shortened: as §1

[5] = test system: LXRb homodimer (NR concentration 270 nM)
Procedure, shortened: as §1

[6] = test system: PPARa:RXRa (NR concentration 270 nM, RXRa partner concentration 90 nM)
Procedure, shortened: as §1

[7] = test system: PPARg:RXRa (NR concentration 180 nM, RXRa partner concentration 90 nM)
Procedure, shortened: as §1

[8] = test system: PPARg:RXRa 270nM:90nM, anti-RXR (NR concentration 270 nM, RXRa partner concentration 90 nM)
Procedure, shortened: as §1

[9] = test system: PPARg:RXRa 30nM:10nM, anti-RXR (NR concentration 30 nM, RXRa partner concentration 10 nM)
Procedure, shortened: as §1

[10] = test system: PPARg:RXRa 90nM:30nM, anti-RXR (NR concentration 90 nM, RXRa partner concentration 30 nM)
Procedure, shortened: as §1

[11] = test system: PPARg:RXRa DBDmut IVT, anti-RXR (DBD mutation: RXRa K156A/R161A, NR concentration 270 nM, RXRa partner concentration 90 nM)
Procedure, shortened: as §1

[12] = test system: PPARg:RXRa IVT, anti-PPARg (NR concentration 270 nM, RXRa partner concentration 90 nM)
Procedure, shortened: as §1

[13] = test system: PPARg DBDmut:RXRa IVT, anti-PPARg (DBD mutation: PPARg1 K132A/R137A, NR concentration 270 nM, RXRa partner concentration 90 nM)
Procedure, shortened: as §1

[14] = test system: PPARg DBDmut IVT, anti-PPARg (DBD mutation: PPARg1 K132A/R137A, NR concentration 270 nM)
Procedure, shortened: as §1

[15] = test system: PPARg homodimer (NR concentration 180 nM)
Procedure, shortened: as §1

[16] = test system: PXR:RXRa (NR concentration 270 nM, RXRa partner concentration 90 nM)
Procedure, shortened: as §1

[17] = test system: PXR homodimer (NR concentration 270 nM)
Procedure, shortened: as §1

[18] = test system: RARa:RXR (NR concentration 270 nM, RXRa partner concentration 90 nM)
Procedure, shortened: as §1

[19] = test system: RARa homodimer (NR concentration 270 nM)
Procedure, shortened: as §1

[20] = test system: RARb:RXRa (NR concentration 270 nM, RXRa partner concentration 90 nM)
Procedure, shortened: as §1

Row | Sequence | PBM binding z-score [1] | PBM binding z-score [2] | PBM binding z-score [3] | PBM binding z-score [4] | PBM binding z-score [5] | PBM binding z-score [6] | PBM binding z-score [7] | PBM binding z-score [8] | PBM binding z-score [9] | PBM binding z-score [10] | PBM binding z-score [11] | PBM binding z-score [12] | PBM binding z-score [13] | PBM binding z-score [14] | PBM binding z-score [15] | PBM binding z-score [16] | PBM binding z-score [17] | PBM binding z-score [18] | PBM binding z-score [19] | PBM binding z-score [20]
1 | AGTCAAAGTTCAGGACTAGGTAACGTAAAGCACG | 3.95 | 3.56 | 1.18 | 1.7 | 0.0894 | 3.41 | 4.81 | 5.05 | 2.27 | 4.21 | 0.593 | 3.09 | 0.657 | 0.484 | 1.73 | 2.41 | 1.04 | 2.4 | 1.11 | 4.13
2 | CTACCAACGTGAACAAGGTCGTTGATTACTATTC | 0.409 | 0.657 | 0.667 | 1.48 | 0.184 | 1.22 | 0.42 | 0.167 | -0.0638 | 0.0634 | 0.278 | 0.249 | 0.577 | 1.06 | 0.913 | 1.72 | 1 | 1.4 | 0.795 | 0.631
3 | ACAGACAGGTGATGAAGGTAATTCAGGCTATCAT | -0.202 | -0.317 | -0.115 | -0.471 | -0.286 | 0.215 | 0.583 | -0.256 | 0.0788 | -0.356 | 0.125 | 0.521 | 0.823 | 0.3 | 0.3 | -0.0311 | -0.169 | 0.367 | 0.165 | 0.161
4 | CTACCAAGGTGAACAAGGTCGTAGATTACTATTC | 1.44 | 1.27 | -0.0649 | 1.62 | -0.766 | 2.66 | 1.19 | 1.36 | 0.159 | 0.588 | 2.43 | 2.87 | 0.349 | 0.813 | 0.756 | 2.37 | 0.924 | 2.56 | 0.0983 | 2.17
5 | ACAGACAGGTGATGAAGGTTACTCAGGCTATCAT | 0.29 | 0.278 | 0.0459 | 0.276 | -0.288 | 0.714 | 0.777 | 0.381 | 0.107 | 0.0691 | 0.431 | 0.604 | 0.785 | -0.154 | 0.281 | 0.38 | 0.162 | 0.715 | 0.502 | 0.957
6 | CCGAGTAGGCTATGGGGCATTCAGGCAACGGTGA | -0.882 | -1.01 | -0.67 | -0.799 | -1.07 | 0.341 | 1.43 | 2.92 | 0.549 | 2.35 | 0.771 | 0.867 | -0.695 | -1.15 | -0.376 | -0.862 | -0.647 | -0.583 | -0.463 | -0.102
7 | CCGACTGGGGCAAGGGTTACCATACTCAGTACGA | 0.0555 | 0.199 | -0.283 | 0.579 | -0.86 | 3.84 | 8.6 | 7.56 | 6.82 | 7.87 | 3.17 | 4.93 | -0.628 | -1.19 | 0.0321 | 0.443 | -0.412 | 1.53 | -0.348 | 1.57
8 | ACCTCTAGGTAAAGTTCAGTGAAAGATCGATAGA | 0.698 | 1.23 | 0.94 | 0.893 | 0.102 | 1.58 | 1.08 | 2.32 | 0.584 | 1.63 | 1.91 | 1.47 | -0.268 | 0.284 | 0.684 | 1.61 | 1.03 | 0.806 | 0.172 | 2.41
9 | GCTGCTAGGTCAGGTTGGGCAGCTAACGGGTACG | 1.01 | 0.624 | -0.384 | 0.136 | -0.285 | 0.991 | 0.332 | 0.824 | -0.181 | 0.136 | 2.83 | 1.93 | -0.639 | -0.804 | 0.77 | -0.238 | -0.455 | 0.335 | -0.329 | 3.17
10 | AATACAGGGTCACTAGGCCAGAGTTGGTACGAAT | 6.05 | 4.87 | 0.807 | 3.75 | 0.616 | 5.99 | 8.38 | 6.63 | 3.71 | 5.85 | 4.05 | 5.77 | 1.25 | 0.486 | 2.23 | 3.38 | 0.712 | 4.44 | 0.618 | 4.29
11 | TCTTGTAGCTCAACAGGAGGTTAAGAAAGATCGA | -0.163 | 0.472 | -0.218 | 0.222 | -0.709 | 0.659 | -0.365 | 0.868 | 2.01 | 1.4 | 0.679 | -0.415 | 0.889 | 0.0315 | -0.822 | 0.474 | -0.26 | 0.724 | -0.715 | -0.0252
12 | GCTGCTCGGTCAGGTTGGTCAGCTAACGGGTACG | -0.343 | -0.331 | -0.448 | -0.697 | -0.583 | -0.536 | -0.75 | -0.709 | -0.71 | -1.1 | -0.244 | -0.303 | -1.15 | -1.51 | -0.397 | -0.721 | -0.841 | -0.696 | -0.978 | 1.94
13 | AGAATGAGGTTATTAAGATCAGGGAGTTGCGGTC | 1.77 | 1.34 | 0.175 | 1.29 | 0.183 | 2.49 | 1.37 | 2.07 | 0.61 | 1.5 | 3.18 | 2.67 | 0.214 | 0.57 | 0.895 | 1.46 | 0.973 | 1.44 | 0.946 | 1.4
14 | GCGTCTGGGGCATCAGCAGGTTACCATAACTTAA | -0.332 | -0.363 | -0.529 | 0.524 | -0.962 | 0.996 | 0.169 | 0.239 | -0.644 | -0.174 | 2.39 | 1.72 | -0.946 | -0.371 | 0.169 | -0.00705 | -0.377 | 0.336 | -0.422 | 0.978
15 | ATCGAAAGCTCGAGGTGAGTATAGAGAAAGGGAA | -0.382 | -0.596 | -0.515 | -0.793 | -0.851 | -0.028 | 0.163 | -0.516 | -0.268 | -0.554 | -0.98 | 0.455 | 0.71 | 0.162 | -1.14 | -0.37 | -0.567 | -0.162 | -0.838 | 0.00915
